# Screening data from PubChem BioAssay.
# Sfp PPTase inh: Sfp phosphopantetheinyl transferase inhibition; Q9F4F7; Biochemical Sfp PPTase activity, qHTS; Potency, µM, for inactives: largest response in the series, negative = inhibition, hits mostly inhibitors; actives 3.5% (n = 310,000);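 note: the enzyme is Sfp with the accession as filed and its product quenches rhodamine fluorescence; 0% = enzyme reaction without inhibitor and -100% = no enzyme wells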
#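 Compounds were incubated with enzyme (final 15 nM) for 15 min at room temperature before substrate addition started the reaction. Fluorescence at 525 nm excitation, 598 nm emission was recorded immediately and after 30 minutes.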
# VDR inh: inhibitors of human vitamin D receptor | Potency, µM, for inactives: max response, negative = inhibition, usual class: inhibitors | actives 0.93% (n = 400,000) | VDR-SRC2-3 peptide fluorescence polarization, 2 h | P11473 | AID 504847
#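 FP read-out; VDR + SRC2-3 coactivator peptide; 23 nl compound by pintool; 2 h RT incubation; reagents held at 4 deg C, protected from light.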
# ALOX12 inh: inhibitors of human 12S-lipoxygenase ALOX12; Potency, µM (series often up to 108 µM), without a hit: at the highest dose activity change, negative = inhibition, hits mostly inhibitors; P18054; purified 12hLO, xylenol orange hydroperoxide absorbance; AID 1671190; actives 1.1% (n = 580,000)
#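 Purified human 12hLO at 150 nM in 25 mM Hepes, 0.01% Triton X-100, pH 7.0, preincubated 15 min at room temperature with compound. Reaction started with 40 uM arachidonic acid, 30 min at room temperature. Hydroperoxide measured by Fe-xylenol orange, 573/405 nm absorbance ratio.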
# PLK1 PBD inh: blocks phosphopeptide binding to human PLK1 polo-box domain. Potency, µM, for the others: max response, negative = inhibition, most hits filed as inhibitors. actives 2.8% (n = 360,000). AID 720504. Plk1 PBD binding of FITC phosphopeptide, fluorescence polarization. P53350; note: series mostly up to about 57 µM; nearly all actives have a fitted effect of over 65% in size
# Target sequence (P53350 whole entry, looked up, the tested form may be a part): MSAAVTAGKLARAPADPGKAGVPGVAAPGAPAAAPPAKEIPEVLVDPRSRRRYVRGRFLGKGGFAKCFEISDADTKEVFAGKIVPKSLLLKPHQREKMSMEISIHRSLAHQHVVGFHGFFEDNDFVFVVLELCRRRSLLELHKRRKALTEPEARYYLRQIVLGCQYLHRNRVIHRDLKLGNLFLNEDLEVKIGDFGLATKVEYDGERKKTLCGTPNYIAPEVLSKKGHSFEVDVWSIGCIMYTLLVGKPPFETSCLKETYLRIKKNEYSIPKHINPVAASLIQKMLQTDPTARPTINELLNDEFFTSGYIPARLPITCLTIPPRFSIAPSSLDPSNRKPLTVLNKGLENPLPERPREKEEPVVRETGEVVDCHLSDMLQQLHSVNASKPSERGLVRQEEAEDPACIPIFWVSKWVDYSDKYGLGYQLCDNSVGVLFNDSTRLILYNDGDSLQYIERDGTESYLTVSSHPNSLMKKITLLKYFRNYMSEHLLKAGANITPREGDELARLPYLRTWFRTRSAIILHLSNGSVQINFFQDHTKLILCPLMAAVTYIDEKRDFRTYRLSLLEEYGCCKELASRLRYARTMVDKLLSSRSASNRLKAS
# Active calls of the source: *; ? = inconclusive; nt = no result shown; ! = a repeat was not active; [ ] = another dose, or the depositor's remark. An excerpt weighted towards active compounds, which were near 4.2% of everything screened. Calls come from the whole dose curve; as a rule, active = well fitted curve in the direction sought with a large enough effect; inconclusive = small, poorly fitted or top-dose-only effect, or another doubt; inactive = no such curve, though single readings can be large; an effect the other way counts as inactive or inconclusive. Unless noted, % is set by controls: 0 for no effect and ±100 for the full control effect; potency is the fitted concentration of half-maximal effect.
SMILES,Sfp PPTase inh,VDR inh,ALOX12 inh,PLK1 PBD inh
CSc1ccc(/C=C2/C(C)=C(CC(=O)O)c3cc(F)ccc32)cc1,-10.3%,44.7µM*,nt,nt
CCCCCCOc1ccc(/C(C)=N/NC2=NCCN2)cc1,56.2µM*,-6.6%,-28.0%,3.4%
COc1cc2ccccc2cc1C(=O)N(CCN(C)C)c1nc2ccc(Br)cc2s1,-22.7%,11.9%,?,-18.7%
O=C(NCc1ccco1)c1ccc(C(=O)NCc2ccco2)cc1,nt,-18.6%,?,-8.5%
CCc1ccc(-c2nc(CS(=O)CC(=O)NCCCN3CCC(C)CC3)c(C)o2)cc1 (centres undefined),16.7%,-8.8%,4.0%,26.7µM*
O=C(O)c1cc(O)ccc1N=Nc1ccccc1,11.2%,-7.6%,60.4%,-1.0%
O=C(NCc1ccco1)c1ccc2c(c1)C(=O)c1ccccc1-2,11.2µM*,-8.6%,-28.8%,-16.6%
Cc1ccc(-n2ncc3c(NCCC4=CCCCC4)ncnc32)cc1,nt,-4.0%,12.6µM*,nt
O=C(O)c1cc2n(n1)C(C(F)(F)F)CC(C1CC1)N2 (centres undefined),1.9%,?,-7.2%,23.8µM*
O=C(CSc1nc2ccccc2c(=O)n1CC1CCCO1)NCCc1ccccc1 (centres undefined),5.8%,5.7%,0.7%,-5.8%
C#CCOCCOCCOCCNc1nc(N2CCN(C(=O)C(Cc3cc4ccccc4[nH]3)n3cc(C(N)Cc4ccc(O)cc4)nn3)CC2)nc(N2CCN(C(=O)C(Cc3cc4ccccc4[nH]3)n3cc(C(N)Cc4ccc(O)cc4)nn3)CC2)n1 (centres undefined),?,96.6%,nt,4.5%
O=C(NNC(=S)Nc1ccccc1)c1ccncc1,2.6%,-28.7%,-2.3%,-11.6%
O=C(NCSc1ccncn1)c1ccccc1,20µM*,-5.5%,?,?
CCN(CC)C(=S)Sc1ccc([N+](=O)[O-])cc1,nt,nt,5.62µM*,nt
CC1(C)c2ccccc2N2CC(=O)N[C@@]21/C=C/C=C/c1ccccc1,0.8%,8.0%,?,0.2%
COc1ccc(C)cc1NC(=O)c1nnn(Cc2cccc(F)c2)c1N,12.7%,5.4%,15.5%,37.7µM*
COCCCn1c(SCC(=O)Nc2ccccc2OC)nc2c(sc3ccccc32)c1=O,nt,10.5%,-6.0%,nt
COc1ccccc1N1CCN(Cc2ccc(-c3ccccc3[N+](=O)[O-])o2)CC1,?,-0.5%,-25.9%,-17.3%
Cc1ccc(NC(=S)NCc2ccc3c(c2)OCO3)c(C)c1,18.5%,-8.0%,39.8µM*,-1.0%
O=C(Nc1ccccc1)N[C@H]1[C@H](O)[C@@H](N2CCN(c3ccccc3)CC2)[C@@H]2OC[C@H]1O2,nt,nt,112µM*,nt
Cc1cc(CNC(=O)c2nccnc2N)ccc1F,nt,nt,-45.9%,nt
Cc1ccc(NC(=O)N2CCc3cc(S(=O)(=O)N4CCC(C)CC4)ccc32)cc1,nt,7.0%,-20.1%,nt
CCn1cc(C(=O)NCCc2ccc(C)cc2)c(=O)c2cc(S(=O)(=O)N3CCCCC3)ccc21,nt,-26.3%,-6.9%,nt
Cc1c(C(=O)N/N=C/c2ccccc2)[nH]c2ccc(Cl)cc12,15.3%,-5.0%,1.1%,4.9%
CCN(CC)c1ccc(/C=N/N2C(=O)c3ccccc3C2=O)cc1,-10.6%,-0.5%,4.1%,-14.4%
SMILES,Sfp PPTase inh,VDR inh,ALOX12 inh,PLK1 PBD inh
Cc1noc2c(N3CCOCC3)cc(-c3ccc(F)cc3)nc12,nt,nt,15.5%[176 µM],nt
CCCCN(Cc1ccccc1)c1ccc(C(=O)O)cc1NS(=O)(=O)c1ccc(CC(C)C)cc1,nt,nt,14.1µM*,nt
CN(C)C(=O)CCc1ccc2c3c([nH]c2c1)[C@]1(C)[C@@H](C(=O)N2CCOCC2)C[C@H](CC(=O)NCc2ccco2)C(=O)N1CC3,nt,-1.3%,-11.3%,-3.3%
O=C(CCCOc1ccc(Cl)cc1Cl)N/N=C/c1cccc([N+](=O)[O-])c1,-8.4%,-0.5%,-22.5%,26.7µM*
O=C1NC(=S)NC1=Cc1ccc(O)cc1,nt,16.0%,?,6.7%
Cc1cc2oc(=O)cc(CN3CCCCCC3)c2cc1C(C)C,nt,nt,17.8µM*,nt
COc1cc(C)c(CC/C(C)=C/C=C/C(C)=O)c(C)c1C,?,79.4µM*,7.8%,nt
CCN1C(=O)[C@@H]2Cc3c([nH]c4ccccc34)C(c3ccc(OC)cc3)N2C1=S (some centres undefined),10.7%,-13.1%,nt,9.0%
CC(C)(C)c1ccc(OCCNC(=S)Nc2ccccc2)cc1,1.0%,1.8%,44.7µM*,-5.7%
CSc1ccc(/C=C2\C(=O)Oc3ccccc32)cc1,nt,nt,31.6µM*,nt
CCCN1CCN(C(=O)c2c(C)oc3c2CN(Cc2ccc(C)cc2)CC3)CC1,nt,nt,12.6µM*,nt
COc1ccc(C(=O)NCc2ccccc2)cc1,nt,nt,-12.1%,nt
CCC(C)C(=O)N1CCCC(c2nc(-c3cccs3)no2)C1 (centres undefined),23.1%,9.9%,-18.5%,-4.3%
CCCn1c(SCC(=O)N2CCCCC2)nnc1C(C)C,13.3%,79.4µM*,-0.8%,10.6µM*
COc1cc(OC)c(C2CC(=O)N3CN(c4ccccc4C)CSC3=C2C#N)cc1OC (centres undefined),3.98µM*,nt,-11.7%,nt
COCCCNc1nc2ccccc2nc1NS(=O)(=O)c1cc(Cl)ccc1Cl,14.9%,-5.5%,39.8µM*,-2.6%
Cc1ccccc1Oc1nc2ccccn2c(=O)c1/C=C(\C#N)C(=O)Nc1c(C)n(C)n(-c2ccccc2)c1=O,6.6%,?,-8.0%,-5.7%
O=C(CNCC1CCCO1)Nc1ccccc1N1CCCCCC1 (centres undefined),-8.6%,4.0%,0.0%,?
CCOc1cc(N2CCOCC2)c(OCC)cc1NC(=O)C1CC(=O)N(c2ccc(C)cc2)C1 (centres undefined),nt,-23.8%,0.4%,-2.0%
O=C(CSc1ccc(-c2ccco2)nn1)Nc1ccc(F)cc1F,50.1µM*,?,5.8%,-29.9%
Cc1cc2c(c(=O)n1Cc1ccccn1)C(c1ccco1)C(C#N)=C(N)O2 (centres undefined),nt,nt,9.7%,nt
CC[C@H](C)NC(=O)CCCc1nnc2n(CCC(C)C)c(=O)c3sccc3n12,nt,6.0%,-24.7%,nt
CC(=O)Nc1ccc(S(=O)(=O)Nc2nc3ccccc3nc2Nc2ccc(N(C)C)cc2)cc1,nt,nt,4.9%,nt
C=CCOc1c(Br)cc(/C=N/n2c(CC)n[nH]c2=S)cc1Br,79.4µM*,14.6%,-24.4%,-16.7%
Cc1ccc(-c2cc(C(=O)NN3CCOCC3)c3cc(Br)ccc3n2)o1,25.1µM*,-21.9%,?,-10.3%
O=C(C1CC(=O)N(c2n[nH]c3cccc(F)c23)C1)N1CCN(c2cccc(Cl)c2)CC1 (centres undefined),nt,nt,3.4%,nt
